About 83,000 compounds went through this panel and 20% of them were active in at least one assay; those are over-represented in the sample as a whole.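 Growth was measured after 48 h exposure to one concentration of compound in 96-well plates. Values under 10 count as active.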 Unmarked numbers belong to inactive results. Calls of active or inactive are those of the source.
Columns and labels:
Experiment in all cases: NCI-60 one-dose screen, 48 h (100 = growth as untreated, 0 = no growth, -100 = all killed)
[1] = test system: SK-MEL-2 melanoma; settings: 10 µM
[2] = test system: EKVX NSCLC; settings: 10 µM unless noted
[3] = test system: SN12C renal; settings: 10 µM unless noted
[4] = test system: UO-31 renal; settings: 10 µM unless noted
[5] = test system: TK-10 renal; settings: 10 µM unless noted
[6] = test system: ACHN renal; settings: 10 µM unless noted
[7] = test system: CAKI-1 renal; settings: 10 µM unless noted
[8] = test system: A498 renal; settings: 10 µM unless noted
[9] = test system: CCRF-CEM leukemia; settings: 10 µM unless noted
[10] = test system: MOLT-4 leukemia; settings: 10 µM unless noted
[11] = test system: SR leukemia; settings: 10 µM unless noted
[12] = test system: RPMI-8226 leukemia; settings: 10 µM unless noted
[13] = test system: OVCAR-8 ovarian; settings: 10 µM unless noted
[14] = test system: OVCAR-5 ovarian; settings: 10 µM unless noted
[15] = test system: OVCAR-4 ovarian; settings: 10 µM unless noted
[16] = test system: SK-OV-3 ovarian; settings: 10 µM unless noted
[17] = test system: IGROV1 ovarian; settings: 10 µM unless noted
[18] = test system: OVCAR-3 ovarian; settings: 10 µM unless noted
[19] = test system: NCI/ADR-RES ovarian; settings: 10 µM unless noted
[20] = test system: HS 578T breast; settings: 10 µM

Compound	growth [1]	growth [2]	growth [3]	growth [4]	growth [5]	growth [6]	growth [7]	growth [8]	growth [9]	growth [10]	growth [11]	growth [12]	growth [13]	growth [14]	growth [15]	growth [16]	growth [17]	growth [18]	growth [19]	growth [20]
O=C1/C(=C\c2cccc(OCCCCCOc3ccc(Cl)cc3)c2)N=C2SCCCN12	41.2%	37.2%	77.6%	39.4%	56.7%	49.3%	52.7%	39.6%	55.9%	36.7%	92.1%	40.9%	53%	85.3%	31.3%	93.8%	86.9%	59.3%	45.4%	–
CCNCCNc1cc(-c2ccc(Cl)c(Cl)c2)c(C#N)c2nc3ccccc3n12	-83.1% (active)	-80% (active)	-68.9% (active)	-84% (active)	-84.3% (active)	-90.5% (active)	-95.4% (active)	-76.6% (active)	-30.3% (active)	-43.4% (active)	-30.9% (active)	-39.2% (active)	-66% (active)	-76% (active)	-78.4% (active)	-94.1% (active)	-70.7% (active)	-94% (active)	-73.4% (active)	-45.7% (active)
CCc1nc2ccc(Cc3ccc(C(=O)NO)cc3)cc2c(=O)n1CCc1ccccc1	-33.4% (active)	-23.3% (active)	-20.5% (active)	-63.4% (active)	-29.7% (active)	-35.3% (active)	-37% (active)	-75.9% (active)	2.95% (active)	-18.7% (active)	2.05% (active)	6.11% (active)	-31% (active)	1.71% (active)	-7.64% (active)	-26.9% (active)	-56.7% (active)	-37.1% (active)	-17.3% (active)	–
O=C(NCCO)Nc1ccc(-c2nc(N3CCOCC3)c3cccn3n2)cc1	-9.19% (active)	3.13% (active)	5.36% (active)	-18.2% (active)	-23.5% (active)	9.2% (active)	9.37% (active)	-54.8% (active)	27.4%	16.2%	8.14% (active)	7.85% (active)	5.91% (active)	-11% (active)	-15.5% (active)	-37.1% (active)	-25.9% (active)	0.347% (active)	34.5%	–
CCc1nc2cc(/C=C/C(=O)NO)c(F)cc2c(=O)n1CCc1ccccc1	35%	20.6%	3.45% (active)	-28.7% (active)	-5.84% (active)	1.28% (active)	-1.21% (active)	-16.5% (active)	2.77% (active)	-2.57% (active)	8.11% (active)	12%	6.53% (active)	25.4%	11%	-4.18% (active)	26.1%	5.14% (active)	-11.3% (active)	54%
C=C1[C@@H](O)C[C@H]2C(C)(C)C[C@H](Cl)C[C@]2(C)[C@H]1C[C@H](O)[C@H]1CC(=O)NC1=O	-70.4% (active)	-25.1% (active)	-28.9% (active)	-26.1% (active)	-18.6% (active)	-26.2% (active)	1.87% (active)	-76% (active)	0.532% (active)	–	7.18% (active)	-0.0704% (active)	-18% (active)	-10.8% (active)	-36.3% (active)	-29.7% (active)	-15.4% (active)	-27.4% (active)	-2.98% (active)	-15.7% (active)
CCOC(=O)C1=C(C)N=C2Sc3cc(OC(F)(F)F)ccc3N2[C@H]1c1ccccn1	43.6%	26.8%	47.4%	33.1%	51.1%	32.8%	27.9%	–	43.3%	29.5%	26.2%	33.6%	38%	65%	28.3%	39.9%	39.8%	51.5%	38.2%	63.5%
CC(=O)Oc1ccccc1C(=O)N=C1[Se]CCN1C(=O)c1ccccc1OC(C)=O	-18.4% (active)	-39% (active)	-30% (active)	-91% (active)	-72.3% (active)	-91.5% (active)	-97.7% (active)	-94% (active)	18.6%	6.05% (active)	24%	12.1%	-12.1% (active)	-12.4% (active)	-2.68% (active)	-30.6% (active)	-15.1% (active)	-74.2% (active)	-6.15% (active)	-14.9% (active)
C=C1C(=O)O[C@H]2[C@H]1CC/C(Cn1cc(-c3cc(C)c(C)cc3C)nn1)=C\CC[C@@]1(C)O[C@@H]21	-12.9% (active)	-79.9% (active)	-34.6% (active)	-98.3% (active)	-98.9% (active)	-86.7% (active)	-93.7% (active)	–	-13.8% (active)	-19.2% (active)	-5.15% (active)	-24.6% (active)	-55.9% (active)	-45.6% (active)	-94.3% (active)	76.2%	-63.9% (active)	-95.2% (active)	5.12% (active)	11.6%
Fc1ccc(NCc2cn(-c3ccccc3)nc2-c2ccc(OCc3ccccc3)cc2)cc1Cl	91.9%	85.7%	91.6%	75%	93.7%	91%	82.9%	119%	92%	85.8%	96.1%	98%	105%	86.6%	97.5%	82.3%	96.9%	97.3%	95.4%	–
CC(N)C(Cc1ccccc1)c1ccc(Cl)cc1 (stereo not given)	96.7%	91.6%	90.7%	65.4%	89.5%	97%	79.1%	–	91.2%	76.4%	67.9%	94.5%	96.1%	80.8%	85.8%	72.5%	94.8%	102%	95.7%	86.2%
N#Cc1c(-c2ccc(C(F)(F)F)cc2)c(F)c(NCCC2CCC(O)C2)n2c1nc1ccccc12 (stereo not given)	101%	43.8%	49.1%	52.6%	83.6%	61.2%	26.6%	35.4%	17.9%	45.9%	9.1% (active)	49.5%	45.4%	88.7%	69.9%	43.2%	50.2%	79.9%	37.9%	86.8%
COc1cnc2c(c1)C(=O)c1c-2n(CCCN2CCC(O)CC2)c(=O)c2cc(Cl)ccc12	107%	67.7%	30.5%	15%	82.8%	8.76% (active)	20.1%	-3% (active)	0.479% (active)	-7.04% (active)	-16.9% (active)	8.25% (active)	46.1%	101%	70%	27.8%	55.6%	80.9%	28.3%	86.7%
CCN(CCN(C)C)C(=O)CNCc1cc(C(N)=O)ccn1	94.8%	104%	98.8%	93.2%	96.4%	108%	105%	–	93.6%	99.8%	93%	96.1%	89.9%	101%	109%	96.4%	109%	119%	104%	108%
COc1cnc2c(c1)C(=O)c1c-2n(CCCn2ccnc2)c(=O)c2cc(Cl)ccc12	50%	40.2%	10%	-0.232% (active)	45.9%	-3.65% (active)	11.9%	-41.2% (active)	-11.9% (active)	–	-10.3% (active)	-15.3% (active)	17.4%	26.6%	40.4%	-28% (active)	35.2%	-8.34% (active)	4.79% (active)	75.1%
COc1cnc2c(c1)C(=O)c1c-2n(CCCNC2=NCCS2)c(=O)c2cc(Cl)ccc12	90.5%	-35.8% (active)	-49.4% (active)	-80.6% (active)	-17.7% (active)	-91.8% (active)	-91.8% (active)	-13% (active)	-23% (active)	-41.5% (active)	2.52% (active)	-31.2% (active)	-25.1% (active)	4.29% (active)	49.5%	20.9%	-57% (active)	-67.9% (active)	-14.5% (active)	85.8%
